# Data taken from PubChem BioAssay.
# Several values for one entry are separate records, joined by “and”; a condition that tells them apart may be missing. Equal entries are not always repeated. Activity calls are given as the source filed them.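 How the source made its calls, unless noted: active means compounds whose cell count with miR-34 switched on is under 0.7 times the count with it off; inactive means the rest.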
# What was measured:
# [1] = viability loss with induced miR-34 in A549 – imaging, A549 dox-inducible miR-34, nuclei and caspase counts, primary screen (AID 1347080); conditions: A549 miR-34 inducible, Hoechst nuclei count, 48 h
# [2] = MELAS cybrid and Rieske KO viability enhancers – cell-based, MELAS cybrids, Rieske KO mouse fibroblasts, CellTiter-Glo, primary screen (AID 1508586;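 active means mean z-score across replicates of 1.96 or higher in either the MELAS or the Rieske mutant cell line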;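 further: z relative to plate mean and SD of compound and empty wells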); conditions: low glucose
# [3] = stronger effect = lower value, cell number ratio, induced over uninduced
# [4] = measured here: relative caspase fold change +Dox/-Dox
# [5] = measured here: total cells with miR-34 induction, stronger effect = lower value
# [6] = measured here: total cells without miR-34 induction
# [7] = MELAS cybrid survival, CellTiter-Glo 48 h, stronger effect = higher value
# [8] = Rieske KO mouse fibroblast survival, CellTiter-Glo 72 h
# Further: test concentration not given here.
Compound,"fold change [1, 3]","fold change [1, 4]","cell count [1, 5]","cell count [1, 6]","z-score [2, 7]","z-score [2, 8]"
CC(C)(C(=O)c1cccnc1)c1cccnc1,0.962 (inactive) and 0.83 (inactive) and 0.921 (inactive),1.43 and 1.26 and 2.87,10400 and 8590 and 12100,10800 and 10300 and 13100,0.55 (inactive),0.502
Nc1nccs1,0.923 (inactive),0.616,7980,8650,-0.119 (inactive),-0.205
Nc1cc(-c2ccncc2)c[nH]c1=O,0.97 (inactive) and 0.958 (inactive),0.721 and 1.08,9670 and 8610,9980 and 8980,-0.926 (inactive),-1.08
CN(C/C=C/C#CC(C)(C)C)Cc1cccc2ccccc12,0.935 (inactive) and 0.938 (inactive),4.07 and 1.16,11600 and 9190,12400 and 9800,0.287 (inactive) and -0.488 (inactive),-0.0957 and -0.937
COC(=O)N/N=C/c1c[n+]([O-])c2ccccc2[n+]1[O-],0.833 (inactive) and 0.91 (inactive),6.83 and 1.15,10200 and 7650,12300 and 8400,0.937 (inactive) and 0.871 (inactive),0.153 and -0.0791
CC(N)CCCC(C)(C)O (stereo not given),0.926 (inactive),1.29,8630,9320,0.045 (inactive),0.396
NC(=O)NC1NC(=O)NC1=O (stereo not given),0.95 (inactive) and 0.875 (inactive),1.05 and 3.99,8140 and 12000,8570 and 13800,-0.771 (inactive),0.175
C[n+]1ccccc1/C=N/O,0.951 (inactive) and 0.91 (inactive),1.53 and 0.982,10700 and 9130,11200 and 10000,0.437 (inactive),-0.00254
CC(Cc1cccc(C(F)(F)F)c1)NCCOC(=O)c1ccccc1 (stereo not given),0.816 (inactive),1.56,8560,10500,0.63 (inactive),0.0603
CCN(CC)Cc1cc(Nc2ccnc3cc(Cl)ccc23)ccc1O,0.891 (inactive),1.28,7140,8010,0.684 (inactive),0.737
CCN(CC)CCOC(=O)C(c1ccccc1)C1CCCCC1 (stereo not given),0.896 (inactive),1.16,8670,9680,-2.21 (inactive),0.0498
Nc1nc2c(ncn2CCC(CO)CO)c(=O)[nH]1,0.945 (inactive) and 0.956 (inactive) and 0.874 (inactive),1.67 and 0.466 and 0.841,10200 and 9130 and 9970,10800 and 9540 and 11400,-0.249 (inactive) and -1.06 (inactive) and -0.78 (inactive),-0.179 and 0.138 and 0.0729
COC(=O)CCc1ccc(OCC(O)CNC(C)C)cc1 (stereo not given),0.896 (inactive) and 0.841 (inactive) and 0.908 (inactive),0.838 and 0.901 and 1.51,9510 and 7720 and 9690,10600 and 9170 and 10700,-0.164 (inactive) and -0.834 (inactive) and -0.539 (inactive),-0.149 and -1.1 and -1.41
CN1C(C)(C)CCCC1(C)C,0.888 (inactive),1,9180,10300,-0.15 (inactive),1.08
NS(=O)(=O)c1cc2c(cc1Cl)NC(CSCc1ccccc1)=NS2(=O)=O,0.856 (inactive) and 0.772 (inactive),1.39 and 1.03,8870 and 9840,10400 and 12800,0.425 (inactive),-0.312
CC(C(=O)O)c1ccc2c(c1)[nH]c1ccc(Cl)cc12 (stereo not given),0.887 (inactive) and 0.921 (inactive),0.75 and 3.71,8310 and 12000,9370 and 13100,-0.267 (inactive) and -0.0777 (inactive),-0.169 and 0.447
CCN(CCCc1ccccc1)CCCc1ccccc1,0.954 (inactive) and 0.931 (inactive) and 0.904 (inactive),1.55 and 0.42 and 0.729,9190 and 7300 and 10700,9640 and 7840 and 11900,-0.31 (inactive) and -0.215 (inactive),-0.176 and -0.103
CN1CCN(C2=Nc3cc(F)ccc3Cc3ccccc32)CC1,0.822 (inactive) and 0.853 (inactive),1.3 and 0.98,5980 and 8510,7280 and 9980,-0.621 (inactive),0.127
Nc1ccc(S(=O)(=O)Nc2cnc3ccccc3n2)cc1,0.892 (inactive) and 0.874 (inactive),0.858 and 3.15,8790 and 11400,9850 and 13000,0.496 (inactive),0.547
Oc1c(Br)cc(Br)c2cccnc12,0.97 (inactive),0.803,7880,8120,-0.25 (inactive),-0.139

Compound,"fold change [1, 3]","fold change [1, 4]","cell count [1, 5]","cell count [1, 6]","z-score [2, 7]","z-score [2, 8]"
COc1cc(NS(=O)(=O)c2ccc(N)cc2)ncn1,0.902 (inactive) and 0.903 (inactive),1.06 and 3.99,9390 and 12000,10400 and 13300,0.538 (inactive),0.095
O=C(O)c1ccccc1O,0.935 (inactive) and 0.936 (inactive),0.622 and 2.5,8100 and 11600,8660 and 12400,-0.0591 (inactive),-0.159
O=C1c2c(O)cccc2Cc2cccc(O)c21,0.891 (inactive),1.8,11600,13000,0.308 (inactive),0.465
CC(C)N=C(N)/N=C(\N)Nc1ccc(Cl)cc1,0.874 (inactive) and 0.829 (inactive),0.463 and 3.03,7740 and 10800,8860 and 13000,-1.19 (inactive),0.61
NCCCC[C@H](N[C@@H](CCc1ccccc1)C(=O)O)C(=O)N1CCC[C@H]1C(=O)O,0.921 (inactive) and 0.874 (inactive) and 0.913 (inactive),0.957 and 2.44 and 1.18,8900 and 11300 and 9570,9670 and 13000 and 10500,0.256 (inactive) and -0.39 (inactive),-0.142 and -0.658
COc1cc2c3cc1Oc1cc(ccc1O)C[C@@H]1c4c(cc(OC)c(O)c4Oc4ccc(cc4)C[C@@H]3N(C)CC2)CC[N+]1(C)C,0.869 (inactive) and 0.934 (inactive),2.84 and 1.19,11500 and 10000,13300 and 10700,-0.392 (inactive),-0.225
CN1CCN(c2c(F)cc3c(=O)c(C(=O)O)cn4c3c2SCC4)CC1,0.974 (inactive) and 0.992 (inactive) and 0.895 (inactive),0.702 and 1.33 and 0.919,7420 and 9770 and 9480,7610 and 9850 and 10600,0.206 (inactive) and 0.665 (inactive),0.617 and -0.349
CC(=O)Oc1cccc2c1C(=O)c1c(OC(C)=O)cc(C(=O)O)cc1C2=O,0.904 (inactive),2.1,8090,8950,-0.263 (inactive) and -0.828 (inactive),-0.165 and -1.06
NC(N)=NS(=O)(=O)c1ccc(N)cc1,0.891 (inactive) and 0.893 (inactive) and 0.92 (inactive),1.33 and 1.72 and 4.63,7720 and 8610 and 11300,8670 and 9630 and 12200,-0.23 (inactive) and -0.511 (inactive),-0.172 and -0.306
O=C(O)CCCC[C@@H]1SC[C@@H]2NC(=O)N[C@@H]21,0.845 (inactive),1.66,8760,10400,-0.325 (inactive),-0.214
COc1cccc(OC)c1C(=O)N[C@@H]1C(=O)N2[C@@H]1SC(C)(C)[C@@H]2C(=O)O,0.949 (inactive),0.959,11700,12400,-0.625 (inactive),-0.275
CC(=O)OC/C=C(C)/C=C/C=C(C)/C=C/C1=C(C)CCCC1(C)C,0.9 (inactive),1.05,10300,11500,-0.677 (inactive),-0.15
Nc1ncnc2nc[nH]c12,0.911 (inactive) and 0.881 (inactive),0.822 and 4.73,8220 and 12600,9020 and 14300,-0.543 (inactive),-0.641
CCOC(=O)n1ccn(C)c1=S,0.866 (inactive) and 0.865 (inactive),1.28 and 0.473,8700 and 8400,10100 and 9710,-0.0629 (inactive) and 0.57 (inactive),-0.122 and 0.0161
CCOC(=O)c1ccc(N)cc1,0.793 (inactive) and 0.945 (inactive) and 0.848 (inactive),1.13 and 0.443 and 0.967,7670 and 8350 and 9530,9660 and 8840 and 11200,-0.198 (inactive) and -0.244 (inactive),-0.136 and -0.658
CC(C(=O)O)c1ccc(C(=O)c2cccs2)cc1 (stereo not given),0.842 (inactive) and 0.947 (inactive) and 0.9 (inactive),1.16 and 0.84 and 2.46,9210 and 7840 and 11900,10900 and 8270 and 13200,0.0275 (inactive) and 0.475 (inactive),-0.115 and -0.0807
O=C(OCC(O)CO)c1ccccc1Nc1ccnc2cc(Cl)ccc12 (stereo not given),0.91 (inactive),1.28,8940,9820,1.77 (inactive),0.884
CN1CCCCC1CCN1c2ccccc2Sc2ccc(S(C)=O)cc21 (stereo not given),0.812 (inactive) and 0.898 (inactive) and 0.879 (inactive),1.32 and 2.22 and 1.93,7930 and 7130 and 7860,9770 and 7940 and 8940,0.0731 (inactive) and 0.00466 (inactive),-0.192 and -0.653
C[C@]12CCC(=O)C=C1C=C[C@@H]1[C@@H]2CC[C@@]2(C)[C@H]1CC[C@@]21CCC(=O)O1,0.826 (inactive),1.19,8530,10300,-0.57 (inactive) and -0.163 (inactive),-0.749 and -0.289
NC1CCN(c2nc3c(cc2F)c(=O)c(C(=O)O)cn3-c2ccc(F)cc2F)C1 (stereo not given),0.986 (inactive) and 0.879 (inactive),1.53 and 1.43,9740 and 8420,9880 and 9570,-0.38 (inactive) and 0.118 (inactive),-2.21 and -0.244
